# In PubChem BioAssay (NCI):
# About 79,000 compounds went through this panel and 15% of them were active in at least one assay; those are over-represented in the sample as a whole. Unmarked numbers belong to inactive results. Activity calls are given as the source filed them. Cut-off read from the data, not from the text of the source: active = growth inhibition above about 70%; inactive = the rest.
# Experiments:
# [1] = NCI Yeast Anticancer Drug Screen. Data for the rad50 strain (AID 155);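 note: 0% = growth of vehicle-only cultures of the same strain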; settings: S. cerevisiae rad50 strain growth inhibition; at 50.0 µM; stronger effect = higher value
# Method in brief: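 Relative growth inhibition (compound vs vehicle) was measured in yeast with a defined repair-gene alteration.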
# [2] = NCI Yeast Anticancer Drug Screen. Data for the mec2-1 strain (AID 157); settings: S. cerevisiae mec2-1 strain, at 50.0 µM, stronger effect = higher value
# Method in brief: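 Strain: mec2-1 (DNA repair/cell cycle alteration). Compound exposure, then growth measured; inhibition expressed relative to vehicle.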
# [3] = NCI Yeast Anticancer Drug Screen. Data for the sgs1 mgt1 strain (AID 161);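 note: 0% = growth of cultures given vehicle only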; settings: S. cerevisiae sgs1 mgt1 strain, at 50.0 µM, stronger effect = higher value
# Method in brief: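 Mutant yeast exposed to compound; growth scored against vehicle-only wells.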
# [4] = NCI Yeast Anticancer Drug Screen. Data for the cln2 rad14 strain (AID 165);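 note: 0% = growth equal to vehicle treated cultures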; settings: S. cerevisiae cln2 rad14 strain, at 50.0 µM, stronger effect = higher value
# Method in brief: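 Compounds are applied to the cln2 rad14 yeast strain, and growth is then compared with that of vehicle-treated cultures to give inhibition.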
# [5] = NCI Yeast Anticancer Drug Screen. Data for the bub3 strain (AID 167); settings: S. cerevisiae bub3 mutant strain, at 50.0 µM, stronger effect = higher value
# Method in brief: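 Screening used yeast with an engineered genetic alteration affecting cell cycle control. Compound-exposed cultures were compared with vehicle cultures, and reduced growth was taken as inhibition.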
# [6] = NCI Yeast Anticancer Drug Screen. Data for the mlh1 rad18 strain (AID 175); settings: S. cerevisiae mlh1 rad18 strain growth inhibition; at 50.0 µM; stronger effect = higher value
# Method in brief: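 Read-out is yeast growth inhibition, calculated against vehicle-only controls. The compound was applied to a strain engineered with DNA damage repair alterations.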
Compound,growth inhibition [1],growth inhibition [2],growth inhibition [3],growth inhibition [4],growth inhibition [5],growth inhibition [6]
CN1C/C(=C/c2ccc(N(C)C)cc2)C(=O)/C(=C/c2ccc(N(C)C)cc2)C1,-2.45%,-6.9%,-16.9%,-5.3%,-3.7%,-18.9%
ClCC1=NC2C(Cl)C(Cl)C(Cl)C(Cl)C2N1 (stereo unspecified),87.8% (active),77% (active),94.7% (active),87.5% (active),75.9% (active),94% (active)
O=C1O[C@@H](c2ccccc2)C[C@@H]1CN1CCOCC1,24.4%,13.7%,22.7%,26.1%,3.15%,15.1%
C/C(O)=C(/N=Nc1ccc(-c2nc3ccc(C)c(S(=O)(=O)O)c3s2)cc1)C(=O)Nc1ccccc1,12.7%,-22.5%,21.2%,16%,19.9%,26.9%
O=C(/C=C/c1ccc(O)c(O)c1)OC1C[C@@](O)(C(=O)O)C[C@@H](O)[C@H]1OC(=O)/C=C/c1ccc(O)c(O)c1 (stereo partly specified),17.8%,-14.1%,21.1%,-2.95%,-6%,25.9%
CCC(C)NC(=O)/C(=C\c1ccccc1O)NC(=O)c1ccccc1 (stereo unspecified),-30.1%,-35.6%,-2.25%,-5.65%,-4.3%,-4.45%
C=CCCCCCCCCC(=O)NCc1cccnc1,24.4%,9.15%,29.6%,20.1%,6.8%,64%
CC(C)C(O)(C(=O)O)C(C)C,11.1%,-11%,-4.1%,-4.3%,-17.9%,-1.15%
CCOC(=O)c1c[nH]c2nc(N)ccc2c1=O,-3.75%,-0.2%,9.9%,-16.4%,-0.7%,-5.4%
CC(=O)c1cc(-c2ccccn2)c(=O)n2ccccc12,26.1%,15.5%,-19.9%,-0.3%,5.25%,-4%
Cn1cnc([N+](=O)[O-])c1Sc1n[nH]c(-c2ccc(Cl)cc2)n1,-11.6%,1.7%,-7.75%,21.4%,17.1%,-6.05%
O=c1cc(S(=O)(=O)Cc2ccccc2)[nH]c(=O)[nH]1,43%,6.75%,0.2%,-43.6%,8.35%,31.2%
CC(C)=C(OC(=O)c1ccccc1)C(C)(CC(C)(C)C)C(C)(C)C (stereo unspecified),13.1%,-55.3%,-10.3%,-100%,-26.5%,19.4%
CCCCCCCCCCCCCCCCCCCCCCCCCCCCCCS(=O)(=O)Cl,14.7%,28.1%,16.9%,18.8%,33.9%,-18.9%
CC(=O)NC(Cc1ccccc1)c1ccccc1 (stereo unspecified),17.1%,-8.2%,11.1%,12.8%,21.6%,10.8%
CCOC(=O)C(C#N)(C1C=CCC1)C1C=CCC1 (stereo unspecified),-1.9%,-0.1%,14.3%,43.9%,46.3%,13.3%
Cc1ccc(S(=O)(=O)N2CCCC2C(=O)O[C@H]2CC[C@H]3CC=C[C@H]32)cc1 (stereo partly specified),-15.6%,-44.7%,-8.2%,-8.45%,-5.25%,-21.6%
CC(C(=O)O)C(C)(O)C(C)(C)C (stereo unspecified),-3.9%,1.05%,-5.25%,-37.4%,12.2%,-6.95%
COC1=CC(=O)C(c2cc(O)c(OC)cc2O)=CC1=O,-0.15%,4.45%,-3.65%,-8.65%,4.5%,5.2%
CN(NC(=O)c1cccs1)C1=NCCN1,-25.9%,-23.2%,-24.9%,7.25%,18.4%,-7.7%
O=C(C(CO)c1ccccc1)N1CCOCC1 (stereo unspecified),-10.3%,-15.4%,-3.45%,-23.4%,4.35%,2.55%

Compound,growth inhibition [1],growth inhibition [2],growth inhibition [3],growth inhibition [4],growth inhibition [5],growth inhibition [6]
COC1OC(C(C)Br)C2OC(C)(C)OC12 (stereo unspecified),7.1%,21.4%,3.5%,-6.2%,9.85%,27.4%
CC(C)(C)NC(=O)NCc1ccc(Cl)cc1,-0.5%,-16.1%,-12.1%,-29.6%,1%,-9.8%
OC1(c2ccccc2)C(c2ccccc2)=C(c2ccccc2)C(c2ccc(CCCCCCCCc3ccc(C4=C(c5ccccc5)C(O)(c5ccccc5)C(c5ccccc5)=C4c4ccccc4)cc3)cc2)=C1c1ccccc1 (stereo unspecified),-20.4%,-3.95%,-7.5%,-28.1%,-23.6%,-9.15%
NC(=O)c1ccccc1C(=O)c1ccccc1,-35%,1.85%,-8.6%,-20.1%,-27.1%,-10.3%
Nc1nc2cc(Cl)c(O)cc2o1,-3.25%,-11.6%,-3.5%,-6.7%,-3.55%,-7.9%
CC1(O)Oc2c(cc(C(C)(C)C)cc2C(C)(C)C)C1=O (stereo unspecified),17.4%,-10.1%,18.2%,-9%,23.6%,42.6%
Cn1c(=O)c2c(no[n+]2[O-])c2ccccc21,18.1%,15.7%,8.05%,14.1%,21.1%,22.4%
CC(C)(CO)N=Cc1ccc(Cl)c(Cl)c1,2.35%,-13.2%,-16.5%,-3.1%,-11.5%,-24.6%
COC(=O)C1=C2C3(O)CC4CC5C3CCC(C)N5C24C2CCC(O)C(OC)C2C1OC(=O)c1ccccc1 (stereo unspecified),-34.6%,-38.3%,-20.9%,-1.85%,-30.4%,4.35%
CCC(=O)Oc1ccccc1C(C)C,9.8%,-14.6%,1.9%,8.55%,-6.25%,12.2%
CNC(=O)OCc1c(COC(=O)NC)c2n(c1C)CCS2(=O)=O,-1.25%,-18.3%,-8.15%,-9.95%,0.35%,15.2%
CCC1=NS(=O)(=O)c2c(ncn2C)N1,11%,8.55%,-5.6%,11.3%,0.15%,1.35%
CCN(CC)CCCNc1cc(O)cc2cccnc12,-1.5%,5%,26.6%,2.6%,2.3%,-0.35%
CCCc1c(O)c2ccccc2[nH]c1=O,11.3%,11.7%,-37.8%,14.7%,15.8%,-8.3%
NCCNCc1ccccc1,5.5%,-1.5%,2.85%,5.65%,-1.8%,0.15%
CC(C)C(NC(=O)C1CSC(C)(C)N1C=O)C(N)=O (stereo unspecified),-5.2%,-31.6%,12.3%,-6.7%,36.7%,-25.2%
O=[N+]([O-])c1ccc2cccc3c2c1CC3,24.4%,18.1%,1.85%,-19.4%,8.95%,22.6%
COC1OCC(NC(=O)CNC(=O)CCCCCCCCCCCCC(C)C)C(O)C1O (stereo unspecified),16.2%,5.55%,8.75%,32.5%,-8.1%,18.6%
O=C(NCCNCCCNC(=O)c1cc(-c2ccccc2)nc2ccccc12)c1cccc(OCc2ccccc2)c1OCc1ccccc1,86.3% (active),90.9% (active),90.3% (active),87.5% (active),89.2% (active),85.8% (active)
CCC(C)(O)CCc1ccccc1 (stereo unspecified),-17.5%,-42.6%,-64.2%,2.55%,-36.3%,-5%
